Measurements taken from PubChem BioAssay (Tox21).
Inconclusive results are not listed. Active and inactive are the calls of the source. Unless noted, the call rests on the fitted dose curve; in most records, active means well fitted curve in the direction sought with a large enough effect in the repeat runs; inconclusive means weak or mixed curves; inactive means no such curve, though single readings can be large; an effect the other way counts as inactive or inconclusive.

How the values were obtained:
[1] = qHTS assay to identify small molecule antagonists of the glucocorticoid receptor (GR) signaling pathway - cell viability counter screen (AID 720693); further: nearly all actives have a fitted effect of over 55% in size
[2] = qHTS assay for identifying genotoxic compounds that show differential cytotoxicity against isogenic chicken DT40 cell lines with known DNA damage response pathways - wild type cell line (AID 743012); further: nearly all actives have a fitted effect of over 60% in size; further: potency means the concentration at half of the fitted maximal effect
Method in brief: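 Viability by ATP luminescence (CellTiter-Glo, 30 min RT) after 40 h compound treatment at 37 C/5% CO2, using 300 parental DNA repair-proficient DT40 cells per well.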

[3] = qHTS assay for identifying genotoxic compounds that show differential cytotoxicity against isogenic chicken DT40 cell lines with known DNA damage response pathways - Rad54/Ku70 mutant cell line (AID 743015); further: nearly all actives have a fitted effect of over 60% in size; further: potency means the concentration at half of the fitted maximal effect
[4] = qHTS assay to identify small molecule antagonists of the androgen receptor (AR) signaling pathway - cell viability counter screen (AID 743033; further: nearly all actives have a fitted effect of over 45% in size)
[5] = qHTS assay to identify small molecule antagonists of the androgen receptor (AR) signaling pathway using the MDA cell line - cell viability counter screen (AID 743041; further: nearly all actives have a fitted effect of over 45% in size)
Method in brief: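 Using the breast carcinoma line MDA-kb2 AR-luc, test chemicals were co-incubated with R1881 for 16 h; CellTiter-Fluor reagent, added at 15.5 h, provided a fluorescence measure of live cells.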

[6] = qHTS assay to identify small molecule antagonists of the thyroid receptor (TR) signaling pathway - cell viability counter screen (AID 743064); further: nearly all actives have a fitted effect of over 50% in size; further: potency means the concentration at half of the fitted maximal effect
Method in brief: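 GH3.TRE-Luc rat pituitary cells dosed after 4 hr plating, co-stimulated with T3 at 1 nM final, incubated 23.5 h at 37 C. Viability measured in the same wells by CellTiter-Fluor fluorescence after 30 min further at 37 C.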

[7] = qHTS assay to identify small molecule antagonists of the thyroid receptor (TR) signaling pathway (AID 743065); further: nearly all actives have a fitted effect of over 55% in size; further: potency means the concentration at half of the fitted maximal effect
Method in brief: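 Antagonism measured as loss of luciferase signal in GH3 cells stably carrying a TRE-luciferase reporter, co-treated with compound and T3 (1 nM final) for 23.5 h at 37 C. Viability was read in the same well by CellTiter-Fluor.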

[8] = tested on: thyroid hormone receptor (rat, GH3 cells); test: qHTS assay to identify small molecule agonists of the thyroid receptor (TR) signaling pathway (AID 743066; calls by dose curve)
[9] = qHTS assay to identify small molecule antagonists of the estrogen receptor alpha (ER-alpha) signaling pathway - cell viability counter screen (AID 743074; calls by dose curve; further: nearly all actives have a fitted effect of over 45% in size)
[10] = qHTS assay to identify small molecule antagonists of the estrogen receptor alpha (ER-alpha) signaling pathway using the BG1 cell line - cell viability counter screen (AID 743081);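 further: compound given together with 17beta-estradiol as the ER stimulus; series mostly up to about 70 µM; nearly all actives have a fitted effect of over 45% in size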
Aromatase (Homo sapiens) = Aromatase (Homo sapiens) (UniProt P11511); test: qHTS assay to identify aromatase inhibitors (AID 743083); further: nearly all actives have a fitted effect of over 55% in size; further: potency means the concentration at half of the fitted maximal effect
Chain of Aromatase (Homo sapiens) (P11511 whole entry, looked up): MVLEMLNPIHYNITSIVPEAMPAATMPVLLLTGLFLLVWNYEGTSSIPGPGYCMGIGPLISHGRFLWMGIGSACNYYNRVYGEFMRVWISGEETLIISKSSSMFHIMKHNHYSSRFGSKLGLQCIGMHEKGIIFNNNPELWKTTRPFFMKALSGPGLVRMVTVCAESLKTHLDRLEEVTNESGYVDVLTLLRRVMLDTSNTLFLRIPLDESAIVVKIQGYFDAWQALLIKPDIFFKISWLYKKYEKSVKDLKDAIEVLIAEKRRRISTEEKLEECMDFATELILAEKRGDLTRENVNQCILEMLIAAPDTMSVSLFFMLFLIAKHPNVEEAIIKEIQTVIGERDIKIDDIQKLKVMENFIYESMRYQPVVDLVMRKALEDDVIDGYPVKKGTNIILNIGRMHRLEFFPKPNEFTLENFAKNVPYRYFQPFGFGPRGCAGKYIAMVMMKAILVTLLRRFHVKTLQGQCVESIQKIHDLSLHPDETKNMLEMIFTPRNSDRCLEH

[11] = qHTS assay to identify aromatase inhibitors - cell viability counter screen (AID 743084);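 further: cells stimulated with testosterone during compound exposure; nearly all actives have a fitted effect of over 55% in size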
[12] = target: Estrogen receptor (Homo sapiens) (UniProt P03372); test: qHTS assay to identify small molecule agonists of the estrogen receptor alpha (ER-alpha) signaling pathway (AID 743075; calls by dose curve)
Chain of Estrogen receptor (Homo sapiens) (P03372 whole entry, looked up): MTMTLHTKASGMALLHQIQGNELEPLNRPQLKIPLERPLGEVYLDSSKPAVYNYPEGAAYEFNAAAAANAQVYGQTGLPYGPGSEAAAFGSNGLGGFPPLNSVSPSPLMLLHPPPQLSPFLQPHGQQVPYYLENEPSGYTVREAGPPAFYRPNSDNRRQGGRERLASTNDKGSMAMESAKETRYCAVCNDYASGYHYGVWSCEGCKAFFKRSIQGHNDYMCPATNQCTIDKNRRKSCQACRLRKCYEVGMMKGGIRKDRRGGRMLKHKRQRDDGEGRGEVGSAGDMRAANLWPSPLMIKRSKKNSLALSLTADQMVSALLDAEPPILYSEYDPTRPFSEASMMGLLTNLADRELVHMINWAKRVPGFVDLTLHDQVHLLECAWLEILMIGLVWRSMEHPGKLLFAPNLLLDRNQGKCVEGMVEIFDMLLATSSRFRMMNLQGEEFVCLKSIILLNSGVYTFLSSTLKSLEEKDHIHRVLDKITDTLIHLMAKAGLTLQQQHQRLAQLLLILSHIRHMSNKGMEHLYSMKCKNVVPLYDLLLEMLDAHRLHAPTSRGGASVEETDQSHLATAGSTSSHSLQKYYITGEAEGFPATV

[13] = target: Estrogen receptor (Homo sapiens) (UniProt P03372); test: qHTS assay to identify small molecule agonists of the estrogen receptor alpha (ER-alpha) signaling pathway using the BG1 cell line (AID 743079); further: nearly all actives have a fitted effect of over 20% in size
[14] = qHTS assay to identify small molecule antagonists of the estrogen receptor alpha (ER-alpha) signaling pathway using the BG1 cell line (AID 743080; calls by dose curve;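 further: BG1 cells stimulated with 17beta-estradiol alongside compound; nearly all actives have a fitted effect of over 25% in size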; further: potency means the concentration at half of the fitted maximal effect)
Method in brief: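 Readout is ONE-Glo luminescence, taken 30 min at room temperature after reagent addition, preceded by a CellTiter-Fluor viability read; BG1-Luc-4E2 cells had received compound and 17beta-estradiol for 21.5 h at 37 C.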

[15] = qHTS assay for identifying genotoxic compounds that show differential cytotoxicity against isogenic chicken DT40 cell lines with known DNA damage response pathways - Rev3 mutant cell line (AID 743014); further: nearly all actives have a fitted effect of over 55% in size; further: potency means the concentration at half of the fitted maximal effect
[16] = target: Estrogen receptor (Homo sapiens) (UniProt P03372); test: qHTS assay to identify small molecule antagonists of the estrogen receptor alpha (ER-alpha) signaling pathway (AID 743069; active means well fitted curve in the direction sought with a large enough effect in the signal ratio in the repeat runs, not every such curve was filed as active; the % refers to the signal ratio; further: potency means the concentration at half of the fitted maximal effect)
Method in brief: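 Fluorescence intensity from a beta-lactamase FRET substrate served as the read-out. Cells: HEK293 with stably integrated ER-alpha-UAS-bla reporter. Agonist 17beta-estradiol was co-added with compounds; incubation 18 hr at 37C, substrate 2 hr at room temperature.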

[17] = target: Androgen receptor (Homo sapiens) (UniProt P10275); test: qHTS assay to identify small molecule agonists of the androgen receptor (AR) signaling pathway using the MDA cell line (AID 743040; further: nearly all actives have a fitted effect of over 20% in size)
Chain of Androgen receptor (Homo sapiens) (P10275 whole entry, looked up): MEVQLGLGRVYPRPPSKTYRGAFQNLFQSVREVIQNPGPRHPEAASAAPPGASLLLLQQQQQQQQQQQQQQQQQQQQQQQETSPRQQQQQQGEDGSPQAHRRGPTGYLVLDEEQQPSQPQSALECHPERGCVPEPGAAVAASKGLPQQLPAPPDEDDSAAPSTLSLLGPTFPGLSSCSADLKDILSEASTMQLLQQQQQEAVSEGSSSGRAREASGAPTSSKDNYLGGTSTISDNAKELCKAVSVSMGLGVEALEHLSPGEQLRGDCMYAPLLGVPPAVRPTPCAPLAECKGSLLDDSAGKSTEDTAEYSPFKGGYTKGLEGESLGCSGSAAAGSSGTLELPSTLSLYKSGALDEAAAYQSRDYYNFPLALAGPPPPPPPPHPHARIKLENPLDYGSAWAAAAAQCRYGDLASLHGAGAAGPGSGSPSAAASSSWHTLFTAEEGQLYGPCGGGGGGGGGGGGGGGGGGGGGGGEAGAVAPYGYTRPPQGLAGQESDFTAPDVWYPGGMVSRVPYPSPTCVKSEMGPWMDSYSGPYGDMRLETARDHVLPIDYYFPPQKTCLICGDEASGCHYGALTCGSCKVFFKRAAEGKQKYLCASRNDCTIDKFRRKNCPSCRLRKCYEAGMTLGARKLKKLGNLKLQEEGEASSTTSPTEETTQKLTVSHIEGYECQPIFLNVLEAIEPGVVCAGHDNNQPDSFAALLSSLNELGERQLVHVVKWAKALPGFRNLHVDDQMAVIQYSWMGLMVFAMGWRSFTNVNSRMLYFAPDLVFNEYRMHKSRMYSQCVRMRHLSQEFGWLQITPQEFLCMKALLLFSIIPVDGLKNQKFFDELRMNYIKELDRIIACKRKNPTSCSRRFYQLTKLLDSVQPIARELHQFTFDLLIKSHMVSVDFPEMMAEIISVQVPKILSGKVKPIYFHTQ
Method in brief: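 Stable MMTV-luciferase reporter in MDA-kb2 cells; note the promoter carries GR as well as AR response elements. 16 h compound treatment, 37C, 0% CO2; ONE-Glo luminescence endpoint.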

[18] = target: Androgen receptor (Homo sapiens) (UniProt P10275); test: qHTS assay to identify small molecule antagonists of the androgen receptor (AR) signaling pathway using the MDA cell line (AID 743042; further: nearly all actives have a fitted effect of over 55% in size; further: potency means the concentration at half of the fitted maximal effect)
Method in brief: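 Antagonist mode: compounds plus R1881 agonist added to MDA-kb2 AR-luc cells, incubated 16 h at 37C. Luciferase reporter luminescence quantified, with multiplexed CellTiter-Fluor readout for cell viability.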

Measured: Potency

O=C(O)CN1C(=O)c2cccc3cccc(c23)C1=O
not listed: [12] | [13] | [14] | [15] | [16] | [17] | [18]
inactive: all other assays above

CS(=O)(=O)c1ccc([C@@H](C[C@H]2CCC(=O)C2)C(=O)Nc2cnccn2)cc1Cl
not listed: [2] | [3] | [11] | [15] | [16] | [17] | [18]
inactive: all other assays above

Nc1ccc(N=Nc2ccc(N)cc2)cc1
active: [6] 24.3 µM
not listed: [2] | [3] | [5] | [10] | [11] | [17] | [18]
inactive: all other assays above

COc1ccc(CCN(C)CCCN2CCc3cc(OC)c(OC)cc3CC2=O)cc1OC
not listed: [2] | [17] | [18]
inactive: all other assays above

O=C(O)CCC(=O)OC[C@@H](NC(=O)C(Cl)Cl)[C@H](O)c1ccc([N+](=O)[O-])cc1
not listed: [2] | [12] | [13] | [14] | [16] | [17] | [18]
inactive: all other assays above

O=C(O)c1cccc(C[C@@H]2COc3ccc(OCc4nc5cc(F)ccc5s4)cc3[C@@H]2O)c1
active: [15] 68.7 µM
not listed: [2] | [3] | [17] | [18]
inactive: all other assays above

CC(=O)OC(C)C[N+](C)(C)C (configuration not stated)
not listed: [2] | [7] | [8] | [17] | [18]
inactive: all other assays above

Nc1c(Cl)cc(Cl)cc1[N+](=O)[O-]
not listed: [2] | [3] | Aromatase (Homo sapiens) | [15]
inactive: all other assays above

COC(=O)C1=C(C)NC(C)=C(C(=O)OC(C)(C)CN(C)CCC(c2ccccc2)c2ccccc2)C1c1cccc([N+](=O)[O-])c1 (configuration not stated)
inactive: [4] | [17] | [5] | [12] | [10] | [11]
active: [2] 5.96 µM | [3] 9.44 µM | [18] 29.8 µM | [6] 8.41 µM | [7] 6.68 µM | [16] 10.7 µM [inhibitor] | [14] 26.6 µM | Aromatase (Homo sapiens) 18.8 µM
